Results published in PubChem BioAssay (NCATS).

Key:
[1] = qHTS profiling of the MIPE4 collection as inhibitors of Plasmodium falciparum (3D7) proliferation (AID 743344);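 also: scaled between DMSO vehicle wells and 0.29 µM artemisinin as full inhibition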; settings: P. falciparum 3D7 in erythrocytes, SYBR Green DNA fluorescence, 72 h; at 28.5 µM
How it was run: (§1)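 Erythrocytes infected with P. falciparum (0.3% parasitemia, 2.5% hematocrit) incubated with compounds 72 h at 37 C, 5% CO2. Lysis with saponin/Triton buffer containing SYBR Green I, overnight at room temperature in the dark; DNA fluorescence (485/535 nm) normalised to 0.29 uM artemisinin and DMSO.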

[2] = qHTS profiling of the MIPE4 collection as inhibitors of Plasmodium falciparum (DD2) proliferation (AID 743345); settings: P. falciparum Dd2 in erythrocytes, SYBR Green DNA, 72 h; at 28.5 µM unless noted
How it was run: as §1

[3] = qHTS profiling of the MIPE4 collection as inhibitors of Plasmodium falciparum (DD2) proliferation (Rep 2) (AID 743346); settings: P. falciparum Dd2 in erythrocytes, SYBR Green DNA, 72 h; at 28.5 µM
How it was run: as §1

[4] = qHTS profiling of the MIPE4 collection as inhibitors of Plasmodium falciparum (HB3) proliferation (AID 743347);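 also: plate controls were DMSO vehicle wells for no effect and artemisinin wells for full effect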; settings: P. falciparum HB3 in erythrocytes, SYBR Green DNA, 72 h; at 28.5 µM
How it was run: as §1

SMILES: CC1=C(O)C(=O)C=C2C1=CC=C1[C@@]2(C)CC[C@@]2(C)[C@@H]3C[C@](C)(C(=O)O)CC[C@]3(C)CC[C@]12C
- parasite growth, % of DMSO control [1]: 8.49%
- parasite growth remaining, % of DMSO control (lower = more inhibition) [2]: 7.57%
- parasite growth, % of control (lower = inhibition) [3]: 16.2%
- growth, % of control [4]: 8.31%

SMILES: O=C1C=CC[C@@H]2[C@H]3CCCN4CCC[C@@H](CN12)[C@@H]34
- parasite growth, % of DMSO control [1]: 101%
- parasite growth remaining, % of DMSO control (lower = more inhibition) [2]: 99.7%
- parasite growth, % of control (lower = inhibition) [3]: 86.7%
- growth, % of control [4]: 97.5%

SMILES: CCN1C[C@]2(OC(=O)c3ccccc3NC(C)=O)CC[C@H](OC)[C@@]34[C@H]5CC6[C@@H](OC)C[C@](O)(C(C[C@@H]23)[C@@H]14)[C@@]5(O)[C@@H]6OC
- parasite growth, % of DMSO control [1]: 97%
- parasite growth remaining, % of DMSO control (lower = more inhibition) [2]: 94%
- parasite growth, % of control (lower = inhibition) [3]: 72.6%
- growth, % of control [4]: 85.8%

SMILES: COc1cc2cc(c1Cl)N(C)C(=O)C[C@H](OC(=O)C(C)C)[C@]1(C)O[C@H]1[C@H](C)[C@@H]1C[C@@](O)(NC(=O)O1)[C@H](OC)C=CC=C(C)C2
- parasite growth, % of DMSO control [1]: 14%
- parasite growth remaining, % of DMSO control (lower = more inhibition) [2]: 16.8%
- parasite growth, % of control (lower = inhibition) [3]: 21.9%
- growth, % of control [4]: 9.61%

SMILES: CC(=CCCC1=CCC(C2=CC(=O)OC2O)OC1O)CCC1=C(C)CCCC1(C)C (stereo unspecified)
- parasite growth, % of DMSO control [1]: 15.8%
- parasite growth remaining, % of DMSO control (lower = more inhibition) [2]: 44.2%
- parasite growth, % of control (lower = inhibition) [3]: 72%
- growth, % of control [4]: 36%

SMILES: COCC1(CO)C(=O)C2CCN1CC2 (stereo unspecified)
- parasite growth, % of DMSO control [1]: 94.3%
- parasite growth remaining, % of DMSO control (lower = more inhibition) [2]: 85.2%
- parasite growth, % of control (lower = inhibition) [3]: 42%
- growth, % of control [4]: 87.2%

SMILES: CC(C)[C@]12O[C@@H]1[C@@H]1O[C@]13[C@]1(O[C@H]1C[C@@H]1C4=C(CC[C@@]13C)C(=O)OC4)[C@H]2O
- parasite growth, % of DMSO control [1]: 56.9%
- parasite growth remaining, % of DMSO control (lower = more inhibition) [2]: 77%
- parasite growth, % of control (lower = inhibition) [3]: 49.4%

SMILES: N=c1c2c(-c3ccccc3)c(-c3ccccc3)n(Cc3ccccc3)c2ncn1C1CCC(O)CC1 (stereo unspecified)
- parasite growth, % of DMSO control [1]: 10.7%
- parasite growth remaining, % of DMSO control (lower = more inhibition) [2]: 9.02%
- parasite growth, % of control (lower = inhibition) [3]: 12.7%
- growth, % of control [4]: 9.68%

SMILES: CCOC(=O)Nc1ccc(NCc2ccc(F)cc2)cc1N
- parasite growth, % of DMSO control [1]: 12.8%
- parasite growth remaining, % of DMSO control (lower = more inhibition) [2]: 13.7%
- parasite growth, % of control (lower = inhibition) [3]: 30.4%

SMILES: CC(=O)O[C@@]12CO[C@H]1C[C@H](O)[C@@]1(C)C(=O)[C@H](O)C3=C(C)[C@@H](O)C[C@@](O)([C@@H](OC(=O)c4ccccc4)[C@@H]21)C3(C)C
- parasite growth, % of DMSO control [1]: 60.1%
- parasite growth remaining, % of DMSO control (lower = more inhibition) [2]: 94.5%
- parasite growth, % of control (lower = inhibition) [3]: 42.4%
- growth, % of control [4]: 34.8%

SMILES: O=S(=O)(CC1CS1)c1ccc(Oc2ccccc2)cc1 (stereo unspecified)
- parasite growth, % of DMSO control [1]: 94.4%
- parasite growth remaining, % of DMSO control (lower = more inhibition) [2]: 104%
- parasite growth, % of control (lower = inhibition) [3]: 73.8%
- growth, % of control [4]: 106%

SMILES: C[C@@H]1CC[C@@]2(OC1)O[C@H]1C[C@H]3[C@@H]4CC=C5C[C@@H](O[C@@H]6O[C@H](CO)[C@@H](O[C@@H]7O[C@@H](C)[C@H](O)[C@@H](O)[C@@H]7O)[C@H](O)[C@@H]6O[C@@H]6O[C@@H](C)[C@H](O)[C@@H](O)[C@@H]6O)CC[C@]5(C)[C@@H]4CC[C@]3(C)[C@@H]1[C@H]2C
- parasite growth, % of DMSO control [1]: 57.2%
- parasite growth remaining, % of DMSO control (lower = more inhibition) [2]: 52.8%
- parasite growth, % of control (lower = inhibition) [3]: 61.5%
- growth, % of control [4]: 28.8%

SMILES: CCc1c(C(=O)C(N)=O)c2c(OCC(=O)O)cccc2n1Cc1ccccc1
- parasite growth, % of DMSO control [1]: 111%
- parasite growth remaining, % of DMSO control (lower = more inhibition) [2]: 97.5%
- parasite growth, % of control (lower = inhibition) [3]: 83.8%
- growth, % of control [4]: 99.7%

SMILES: COC1=C[C@@H]2[C@@H]3Cc4ccc(OC)c(O)c4[C@]2(CCN3C)CC1=O
- parasite growth, % of DMSO control [1]: 102%
- parasite growth remaining, % of DMSO control (lower = more inhibition) [2]: 84.4%
- parasite growth, % of control (lower = inhibition) [3]: 34.6%
- growth, % of control [4]: 106%

SMILES: COC1=CC(C)=C[C@@H](C)[C@@H](O)[C@@H](C)CC(C)=CC=C[C@H](OC)[C@H]([C@@H](C)[C@@H](O)[C@H](C)[C@@]2(O)C[C@@H](O)[C@H](C)[C@@H](C(C)C)O2)OC1=O
- parasite growth, % of DMSO control [1]: 6.56%
- parasite growth remaining, % of DMSO control (lower = more inhibition) [2]: 6.47%
- parasite growth, % of control (lower = inhibition) [3]: 13.8%
- growth, % of control [4]: 8.98%

SMILES: O=S(=O)(F)Cc1ccccc1
- parasite growth, % of DMSO control [1]: 95.8%
- parasite growth remaining, % of DMSO control (lower = more inhibition) [2]: 95.2%
- parasite growth, % of control (lower = inhibition) [3]: 85.6%
- growth, % of control [4]: 94%

SMILES: COc1cccc2c1[C@]13CCN(CC4CC4)[C@H](C2)[C@]1(OC)CCC(=O)C3
- parasite growth, % of DMSO control [1]: 98.3%
- parasite growth remaining, % of DMSO control (lower = more inhibition) [2]: 102%
- parasite growth, % of control (lower = inhibition) [3]: 31.9%
- growth, % of control [4]: 69.1%

SMILES: CC(C)N(CCNC(=O)CN1CCCC1=O)C(C)C
- parasite growth, % of DMSO control [1]: 101%
- parasite growth remaining, % of DMSO control (lower = more inhibition) [2]: 17.4%
- parasite growth, % of control (lower = inhibition) [3]: 121%
- growth, % of control [4]: 108%

SMILES: C[C@@H]1CC[C@H]2[C@@H](C)C(=O)O[C@@H]3O[C@@]4(C)CC[C@H]1[C@]32OO4
- parasite growth, % of DMSO control [1]: 22.6%
- parasite growth remaining, % of DMSO control (lower = more inhibition) [2]: 7.95%
- parasite growth, % of control (lower = inhibition) [3]: 7.78%

SMILES: N#C[C@H](O[C@@H]1O[C@H](CO[C@@H]2O[C@H](CO)[C@H](O)[C@H](O)[C@H]2O)[C@H](O)[C@H](O)[C@H]1O)c1ccccc1
- parasite growth, % of DMSO control [1]: 61.2%
- parasite growth remaining, % of DMSO control (lower = more inhibition) [2]: 17.6%
- parasite growth, % of control (lower = inhibition) [3]: 37.7%
- growth, % of control [4]: 60.6%

SMILES: Cc1ccccc1-n1c(Cn2ncc3c(N)ncnc32)nc2cccc(C)c2c1=O
- parasite growth, % of DMSO control [1]: 48.8%
- parasite growth, % of control (lower = inhibition) [3]: 37%
- growth, % of control [4]: 53.3%

SMILES: C[C@]12CC[C@H]3[C@@H](CCC4=CC(=O)CC[C@@]43C)[C@H]1CC[C@H]2O
- parasite growth, % of DMSO control [1]: 78.5%
- parasite growth, % of control (lower = inhibition) [3]: 93.2%
- growth, % of control [4]: 86.3%

SMILES: c1cc2c(cc1[C@H]1OC[C@H]3[C@H]1CO[C@H]3c1ccc3c(c1)OCO3)OCO2
- parasite growth, % of DMSO control [1]: 104%
- parasite growth, % of control (lower = inhibition) [3]: 126%
- growth, % of control [4]: 107%

SMILES: C[C@]12COC(=O)C[C@@H]1CC[C@@H]1[C@H]2CC[C@@]2(C)[C@H]1CC[C@]2(C)O
- parasite growth, % of DMSO control [1]: 89.9%
- parasite growth, % of control (lower = inhibition) [3]: 93%
- growth, % of control [4]: 93.7%

SMILES: COc1ccc(C(=O)c2c(C)n(CCN3CCOCC3)c3cc(I)ccc23)cc1
- parasite growth, % of DMSO control [1]: 44.6%
- parasite growth, % of control (lower = inhibition) [3]: 35.4%
